Calls of active or inactive are those of the source.
Experiments:
[1] = binders of probe aFSTL3 on microarray, primary screen, stem cell growth factor project, biochemical, small-molecule microarray, fluorescence 635/667 (AID 1064); settings: higher = more signal;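 further: measures binding of the biotinylated anti-FSTL3 antibody to printed compounds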
[2] = binders from COS7 lysate, DM2A8 probe, primary screen, torsin A project, cell lysate, small-molecule microarray, fluorescence 635/667 (AID 1065); settings: higher = more signal, COS7 lysate expressing mutant human TOR1A
[3] = binders of probe aFGF2 on microarray, primary screen, stem cell growth factor project, biochemical, small-molecule microarray, fluorescence 635/667 (AID 1067); settings: higher = more signal;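 further: measures binding of biotinylated aFGF2 protein to printed compounds on slides; z-score merges feature fluorescence and signal-to-noise across triplicate slides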
[4] = binders of probe aFGF10 on microarray, primary screen, stem cell growth factor project, biochemical, small-molecule microarray, fluorescence 635/667 (AID 1071); settings: higher = more signal;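 further: score merges 667 nm spot intensity and signal to noise from triplicate slides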
[5] = target: Neurogenic locus notch homolog protein 2 (Homo sapiens) (UniProt Q04721); test: Notch2 binders on small-molecule microarrays, primary screen, biochemical, small-molecule microarray, 635 nm fluorescence, stem cell growth factors (AID 1073); settings: Notch2 binding, higher = more signal
[6] = target: Pro-neuregulin-1, membrane-bound isoform (Homo sapiens) (UniProt Q02297); test: NRG1 binders on small-molecule microarrays, primary screen, psychiatric disease protein project, biochemical, small-molecule microarray, fluorescence 635/667 (AID 1075); settings: NRG1 binding, 635 nm fluorescence, higher = more signal;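 further: score combines 667 nm spot fluorescence with signal to noise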
[7] = test system: Neuregulin-1 EGF-like domain; test: binders of neuregulin-1 EGF-like domain, primary screen, biochemical, small-molecule microarray, 635 nm fluorescence (AID 1081); settings: small-molecule microarray binding, higher = more signal;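 further: binding of the protein to compounds printed on small-molecule microarray slides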
[8] = FRG1 promoter luciferase signal modulators, primary screen, FRG1 inhibition for FSHD, cell-based, C2C12 myotubes, firefly/Renilla luciferase, luminescence (AID 1084); settings: higher = more signal, called active from +8 up or from −8 down
[9] = binders of probe aFST on microarray, primary screen, stem cell growth factor project, biochemical, small-molecule microarray, fluorescence 635/667 (AID 1086); settings: higher = more signal;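 further: score merges 667 nm fluorescence with signal-to-noise of each printed compound spot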
[10] = binders of probe aHhip on microarray, primary screen, stem cell growth factor project, biochemical, small-molecule microarray, fluorescence 635/667 (AID 1087); settings: higher = more signal;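 further: score merges spot fluorescence at 667nm with spot signal to noise ratio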
[11] = test system: PRMT1 (protein arginine N-methyltransferase 1); test: PRMT1 binders on small-molecule microarrays, primary screen, biochemical, small-molecule microarray, 635 nm fluorescence (AID 1088); settings: small-molecule microarray binding, higher = more signal;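 further: binding of Prmt1 protein to compounds spotted on small-molecule microarray slides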
[12] = yeast growth modulation, basal conditions, primary screen, YJM789 clinical isolate, OD600, 24 h (AID 1089);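 further: growth of clinical yeast isolate S. cerevisiae YJM 789 seeded 1000 cells per well; test concentration not given here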; settings: S. cerevisiae YJM789 growth, higher = more signal, called active from +8 up or from −8 down
[13] = fission yeast growth modulation, primary screen, strain 972, OD600, 24 h, no modulator (AID 1090);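 further: basal condition with compound alone and no growth modifier present; test concentration not given here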; settings: S. pombe 972 growth, higher = more signal, called active from +8 up or from −8 down
[14] = S. cerevisiae growth modulation with rapamycin, primary screen, strain BY4716, OD600, 96 h (AID 1091); settings: higher = more signal, called active from +8 up or from −8 down; further: test concentration not given here
[15] = target: Torsin-1A-interacting protein 2 (Homo sapiens) (UniProt Q8NFQ8); test: LULL1 binders on small-molecule microarray, primary screen, cell lysate, human LULL1 lysate, 635/667 nm fluorescence (AID 1092); settings: hLULL1 lysate binding, 635 nm fluorescence, higher = more signal;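 further: probe is lysate of COS7 cells overexpressing human LULL1; score merges per-feature 667 nm fluorescence with signal-to-noise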
[16] = E. coli growth modulation, two-sided OD650, primary screen, E. coli filamentation project, strain DRC41, 24 h (AID 1093); settings: OD650, 24 h, higher = more signal, called active from +8 up or from −8 down;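 further: MC1000 strain lacking acrAB efflux and sulA so SOS filamentation is blocked; test concentration not given here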
[17] = small-molecule microarray binders of probe aLefty2, primary screen, biochemical, biotinylated probe, 635/667 nm fluorescence (AID 1094); settings: higher = more signal;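 further: score merges spot fluorescence near 667 nm with spot signal-to-noise ratio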
[18] = test system: Noggin (protein binding on small-molecule microarray); test: Noggin binders on small-molecule microarray, primary screen, biochemical, 635/667 nm fluorescence (AID 1095); settings: 635 nm fluorescence, higher = more signal;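 further: score merges 667 nm feature fluorescence with signal to noise over triplicate slides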
[19] = target: Neurogenic locus notch homolog protein 3 (Homo sapiens) (UniProt Q9UM47); test: NOTCH3 binders on small-molecule microarray, primary screen, biochemical, 635/667 nm fluorescence (AID 1096); settings: NOTCH3 binding, 635 nm fluorescence, higher = more signal
[20] = small-molecule microarray binders of probe aEGFR, primary screen, biochemical, biotinylated probe, 635/667 nm fluorescence (AID 1097); settings: higher = more signal;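 further: probe is a biotinylated anti-EGFR antibody binding compounds printed on slides; score combines fluorescence near 667 nm and signal to noise of each spot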

Chain of Torsin-1A-interacting protein 2 (Homo sapiens) (Q8NFQ8 whole entry, looked up): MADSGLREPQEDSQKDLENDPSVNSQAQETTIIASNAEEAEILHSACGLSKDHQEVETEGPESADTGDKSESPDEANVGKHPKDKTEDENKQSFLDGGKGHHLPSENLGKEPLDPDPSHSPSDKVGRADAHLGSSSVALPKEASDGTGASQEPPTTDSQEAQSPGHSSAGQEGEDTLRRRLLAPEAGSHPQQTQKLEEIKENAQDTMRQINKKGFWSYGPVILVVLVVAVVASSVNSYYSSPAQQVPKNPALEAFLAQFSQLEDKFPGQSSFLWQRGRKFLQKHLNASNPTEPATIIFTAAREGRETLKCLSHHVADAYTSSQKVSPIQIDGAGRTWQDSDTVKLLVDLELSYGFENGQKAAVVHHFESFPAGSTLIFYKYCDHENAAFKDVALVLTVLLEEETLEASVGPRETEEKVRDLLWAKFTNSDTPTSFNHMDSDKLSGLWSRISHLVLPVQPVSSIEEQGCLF
Chain of Neurogenic locus notch homolog protein 3 (Homo sapiens) (Q9UM47 whole entry, looked up): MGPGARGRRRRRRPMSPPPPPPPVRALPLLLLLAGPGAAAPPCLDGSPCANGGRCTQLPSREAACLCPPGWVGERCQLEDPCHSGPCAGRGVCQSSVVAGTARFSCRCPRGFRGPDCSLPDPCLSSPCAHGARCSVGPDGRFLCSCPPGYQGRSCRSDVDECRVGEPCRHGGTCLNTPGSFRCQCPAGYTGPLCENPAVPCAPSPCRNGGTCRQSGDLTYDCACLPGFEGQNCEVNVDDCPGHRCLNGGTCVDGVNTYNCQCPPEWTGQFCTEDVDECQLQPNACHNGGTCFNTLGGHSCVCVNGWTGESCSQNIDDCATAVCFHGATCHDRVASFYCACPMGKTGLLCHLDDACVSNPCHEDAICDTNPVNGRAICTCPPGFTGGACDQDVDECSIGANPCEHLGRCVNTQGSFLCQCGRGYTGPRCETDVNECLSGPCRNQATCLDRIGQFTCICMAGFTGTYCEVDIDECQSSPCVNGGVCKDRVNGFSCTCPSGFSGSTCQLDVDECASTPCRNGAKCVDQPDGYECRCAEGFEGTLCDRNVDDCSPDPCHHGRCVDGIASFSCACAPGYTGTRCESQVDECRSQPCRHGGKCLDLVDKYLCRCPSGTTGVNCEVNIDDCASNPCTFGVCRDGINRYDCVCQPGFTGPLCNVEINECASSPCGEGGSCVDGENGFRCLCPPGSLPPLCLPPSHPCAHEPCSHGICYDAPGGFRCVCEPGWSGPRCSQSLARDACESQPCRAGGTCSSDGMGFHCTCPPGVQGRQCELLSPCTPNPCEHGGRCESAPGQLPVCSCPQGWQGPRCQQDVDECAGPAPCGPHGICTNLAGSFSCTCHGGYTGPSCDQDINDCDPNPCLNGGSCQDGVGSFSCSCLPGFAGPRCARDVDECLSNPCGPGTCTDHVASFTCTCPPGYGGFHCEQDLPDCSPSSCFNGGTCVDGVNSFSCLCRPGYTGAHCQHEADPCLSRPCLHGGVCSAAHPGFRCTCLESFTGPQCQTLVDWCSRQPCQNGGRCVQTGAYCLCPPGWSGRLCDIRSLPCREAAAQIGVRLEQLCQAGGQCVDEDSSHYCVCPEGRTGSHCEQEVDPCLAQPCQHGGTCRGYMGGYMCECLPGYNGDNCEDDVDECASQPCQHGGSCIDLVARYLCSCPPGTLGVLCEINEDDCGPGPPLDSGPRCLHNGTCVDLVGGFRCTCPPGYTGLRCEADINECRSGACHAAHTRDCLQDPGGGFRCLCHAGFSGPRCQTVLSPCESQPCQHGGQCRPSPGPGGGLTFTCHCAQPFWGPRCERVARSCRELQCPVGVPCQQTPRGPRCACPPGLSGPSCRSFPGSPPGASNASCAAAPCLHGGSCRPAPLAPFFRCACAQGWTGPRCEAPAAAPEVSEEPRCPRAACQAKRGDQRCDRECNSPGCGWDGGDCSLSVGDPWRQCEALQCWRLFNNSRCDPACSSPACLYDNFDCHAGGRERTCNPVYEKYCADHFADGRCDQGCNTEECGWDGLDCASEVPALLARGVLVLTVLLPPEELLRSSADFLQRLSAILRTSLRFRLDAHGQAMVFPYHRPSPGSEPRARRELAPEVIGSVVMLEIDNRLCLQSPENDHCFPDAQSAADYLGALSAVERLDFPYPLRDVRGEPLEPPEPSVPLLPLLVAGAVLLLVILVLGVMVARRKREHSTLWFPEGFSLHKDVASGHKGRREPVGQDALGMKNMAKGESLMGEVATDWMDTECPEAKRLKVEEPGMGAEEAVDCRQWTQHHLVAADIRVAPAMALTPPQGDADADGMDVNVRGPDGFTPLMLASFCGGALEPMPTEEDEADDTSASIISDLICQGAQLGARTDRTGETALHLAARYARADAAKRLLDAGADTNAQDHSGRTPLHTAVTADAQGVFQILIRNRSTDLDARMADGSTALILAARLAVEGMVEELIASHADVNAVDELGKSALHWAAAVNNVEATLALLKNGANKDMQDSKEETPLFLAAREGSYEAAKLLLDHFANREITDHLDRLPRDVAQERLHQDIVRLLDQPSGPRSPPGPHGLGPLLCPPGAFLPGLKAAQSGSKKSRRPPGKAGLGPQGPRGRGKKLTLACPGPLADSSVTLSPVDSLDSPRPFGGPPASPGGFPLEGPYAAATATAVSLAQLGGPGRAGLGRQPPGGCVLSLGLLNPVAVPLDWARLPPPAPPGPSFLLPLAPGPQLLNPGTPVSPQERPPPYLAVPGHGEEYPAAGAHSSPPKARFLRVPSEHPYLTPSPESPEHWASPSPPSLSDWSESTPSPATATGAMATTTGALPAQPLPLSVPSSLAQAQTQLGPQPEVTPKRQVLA
Chain of Pro-neuregulin-1, membrane-bound isoform (Homo sapiens) (Q02297 whole entry, looked up, the tested form may be a part, canonical isoform): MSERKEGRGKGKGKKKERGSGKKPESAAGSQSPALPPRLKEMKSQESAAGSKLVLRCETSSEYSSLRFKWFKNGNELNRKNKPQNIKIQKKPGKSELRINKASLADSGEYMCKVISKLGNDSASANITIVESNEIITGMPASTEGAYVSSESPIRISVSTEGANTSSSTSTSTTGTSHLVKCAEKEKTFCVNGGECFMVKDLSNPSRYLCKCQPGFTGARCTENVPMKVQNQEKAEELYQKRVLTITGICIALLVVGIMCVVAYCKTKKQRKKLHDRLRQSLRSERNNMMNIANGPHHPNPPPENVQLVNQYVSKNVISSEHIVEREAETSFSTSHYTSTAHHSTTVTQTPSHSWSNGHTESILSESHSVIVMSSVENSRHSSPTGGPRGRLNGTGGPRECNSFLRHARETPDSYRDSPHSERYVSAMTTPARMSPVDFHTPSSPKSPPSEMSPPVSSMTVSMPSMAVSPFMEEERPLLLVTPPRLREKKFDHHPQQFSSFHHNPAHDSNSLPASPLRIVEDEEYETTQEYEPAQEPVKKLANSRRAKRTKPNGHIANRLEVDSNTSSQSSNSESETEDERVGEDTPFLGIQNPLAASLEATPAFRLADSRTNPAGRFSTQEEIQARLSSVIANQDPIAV

Row | Compound | composite z-score [1] | composite z-score [2] | composite z-score [3] | composite z-score [4] | composite z-score [5] | composite z-score [6] | composite z-score [7] | z-score [8] | composite z-score [9] | composite z-score [10] | composite z-score [11] | z-score [12] | z-score [13] | z-score [14] | composite z-score [15] | z-score [16] | composite z-score [17] | composite z-score [18] | composite z-score [19] | composite z-score [20]
1 | CC1CC/C=C\[C@H]2OC34C=CCN(C(C)(C)C)C(=O)[C@H]3N(C(CO)C(C)C)C(=O)[C@@H]4C2C(=O)O1 (stereo not given in full) | -0.259 | 2.01 | -0.141 | 0.323 | -0.147 | 0.867 | 1.5 | 1.44 (inactive) | -0.0219 | -0.318 | -0.447 | -1.38 (inactive) | -0.429 (inactive) | -0.851 (inactive) | 2.5 | -0.515 (inactive) | -0.147 | 0.476 | 0.551 | -0.0968
2 | O=C1C[C@@](C(=O)NCC(F)(F)F)(c2ccc([N+](=O)[O-])cc2)[C@@H](c2ccc(CO)cc2)N1CC12CC3CC(CC(C3)C1)C2 | 0.213 | 0.244 | 0.134 | 1.15 | 1.19 | 0.812 | 1.32 | -2.42 (inactive) | 0.724 | 0.914 | 1.55 | 0.263 (inactive) | -1.03 (inactive) | 1.77 (inactive) | 2.05 | -0.49 (inactive) | 0.426 | 1.26 | 0.614 | 0.751
3 | CCCCC=C[C@@H](NC(=O)c1ccccc1)c1ccccc1 | 0.277 | 0.241 | 0.0011 | 0.356 | 1.21 | 0.868 | 1.02 | 1.03 (inactive) | 0.866 | -0.206 | 1.04 | 0.409 (inactive) | 0.336 (inactive) | 0.889 (inactive) | 3.51 | -1.37 (inactive) | -0.0261 | -0.328 | 1.09 | 0.0488
4 | COc1ccc([Si](C)(C)[C@H]2[C@H](CC(=O)N3CCC[C@H]3CO)O[C@@]3(C(=O)N(Cc4ccc(N5CCC5=O)cc4)c4ccccc43)[C@@H]2C)cc1 | -0.589 | 0.429 | -0.0276 | 0.299 | 0.549 | 0.454 | 1.1 | -4.59 (inactive) | 0.485 | -0.215 | 1.54 | -0.647 (inactive) | -1.59 (inactive) | -1.31 (inactive) | 2.42 | 0.13 (inactive) | -0.197 | 1.65 | 1.07 | -0.0578
5 | O=c1cccc(-c2ccco2)o1 | -0.539 | 0.336 | -0.132 | 0.694 | 0.386 | 0.904 | 0.498 | 0.557 (inactive) | 0.0153 | -0.0994 | 1.29 | -0.445 (inactive) | -0.311 (inactive) | 0.167 (inactive) | 0.108 | -0.696 (inactive) | -0.0963 | 1.32 | 0.832 | 0.0023
6 | NC(=O)[C@@H]1[C@H]2C(=O)O[C@H](c3ccccc3)[C@H](c3ccccc3)N2[C@H](c2ccc(OCCO)cc2)[C@@]12C(=O)Nc1ccc(C#CCCO)cc12 | 0.398 | 0.165 | 0.0122 | 0.786 | 0.472 | 1.23 | 1.22 | 1.62 (inactive) | -0.222 | -0.236 | 1.45 | 1.58 (inactive) | 0.883 (inactive) | 2.3 (inactive) | 1.85 | 0.459 (inactive) | 0.0847 | -0.159 | -0.0629 | -0.0622
7 | NC(=O)[C@H]1[C@@H]2C(=O)O[C@@H](c3ccccc3)[C@@H](c3ccccc3)N2[C@@H](c2ccc(O)cc2)[C@]12C(=O)Nc1ccc(C#CC3=CCCCC3)cc12 | 0.124 | 0.813 | -0.0979 | -0.105 | -0.734 | 1.22 | 1.25 | 1.23 (inactive) | 0.0569 | -0.406 | 1.45 | 1.42 (inactive) | 0.481 (inactive) | 2.1 (inactive) | 2.83 | -1.32 (inactive) | -0.185 | 0.186 | 0.169 | -0.186
8 | CN1C=C(C(=O)OCCS(C)(=O)=O)C(C(=O)OCCS(C)(=O)=O)=CC(c2ccc(CO)cc2)=CC1c1cccs1 (stereo not given) | -0.0269 | -0.0376 | -0.0448 | 0.236 | -0.0588 | 1.47 | 1.03 | 2.55 (inactive) | 0.0216 | 0.0024 | 0.568 | 0.379 (inactive) | -3.74 (inactive) | 0.148 (inactive) | 2.01 | 0.326 (inactive) | -0.116 | 0.484 | 0.407 | -0.0594
9 | [N-]=[N+]=Nc1ccccc1C[C@@]1(C(=O)O)N=C(c2ccc(OCCCO)cc2)O[C@@H]1c1ccccc1N=[N+]=[N-] | 0.943 | 0.211 | 0.0171 | 0.325 | 1.37 | 1.95 | 1.21 | -0.22 (inactive) | 1.36 | -0.283 | 1.39 | -1.05 (inactive) | -0.613 (inactive) | -1.67 (inactive) | 3.04 | -0.679 (inactive) | 0.255 | -0.414 | 1.09 | 0.0998
10 | O=C1C2C=CC(C(O)C=Cc3ccc([N+](=O)[O-])cc3)N(Nc3ccccc3)C2C(=O)N1c1ccccc1 (stereo not given) | -0.134 | -0.0552 | 0.183 | 0.995 | 1.59 | 1.7 | 0.967 | -0.028 (inactive) | 1.22 | -0.0237 | 1.33 | 0.431 (inactive) | 0.102 (inactive) | -0.19 (inactive) | 2.78 | -0.608 (inactive) | 0.349 | 0.505 | 1.04 | -0.0238

From PubChem BioAssay
